Assay results from PubChem BioAssay AID1159580 (chemical genetic matrix, 2015).
About 2,000 (36%) of roughly 5,500 compounds were called active. About 18% were inconclusive and are not listed. No stated cut-off is given here; in the data, active means normalized growth mostly below about 0.91 (no sharp cut-off); inconclusive means no clear call, values can overlap the other calls; inactive means mostly above about 0.92. Some of the results follow.

Experiment: chemical genetic growth profiling, strain panel (AID 1159580);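 further: tested at 20 µM; growth read once vehicle control cultures reached saturation at 30 °C; 1 = growth at the plate median or of vehicle wells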
Settings: S. cerevisiae deletion strains, growth OD

Measured: normalized growth

O=c1c(O)c(-c2ccc(O)cc2)oc2ccccc12
active: locus YAL021C, strain ccr4, stronger effect = lower value 0.576 | locus YAL026C, strain drs2, stronger effect = lower value 0.707 | locus YAL030W, strain snc1, stronger effect = lower value 0.809 | locus YBL061C, strain skt5, stronger effect = lower value 0.714 | locus YBR009C, strain hhf1, stronger effect = lower value 0.7 | locus YBR023C, strain chs3, stronger effect = lower value 0.643 | locus YBR231C, strain swc5, stronger effect = lower value 0.794 | locus YBR279W, strain paf1, stronger effect = lower value 0.749 | locus YCL011C, strain gbp2, stronger effect = lower value 0.762 | locus YCL016C, strain dcc1, stronger effect = lower value 0.849 | locus YCL061C, strain MRC1, stronger effect = lower value 0.904 | locus YCL069W, strain vba3, stronger effect = lower value 0.816 | locus YDR069C, strain doa4, stronger effect = lower value 0.56 | locus YDR137W, strain rgp1, stronger effect = lower value 0.397 | locus YDR159W, strain sac3, stronger effect = lower value 0.792 | locus YDR195W, strain ref2 1.34 [resistant] | locus YDR297W, strain sur2, stronger effect = lower value 0.82 | locus YDR334W, strain swr1, stronger effect = lower value 0.831 | locus YDR335W, strain msn5, stronger effect = lower value 0.789 | locus YDR392W, strain spt3, stronger effect = lower value 0.284 | locus YEL003W, strain gim4, stronger effect = lower value 0.79 | locus YEL037C, strain rad23, stronger effect = lower value 0.853 | locus YEL061C, strain CIN8 (second series), stronger effect = lower value 0.885 | locus YER015W, strain faa2, stronger effect = lower value 0.615 | locus YER016W, strain bim1, stronger effect = lower value 0.863 | locus YER111C, strain swi4, stronger effect = lower value 0.745 | locus YER155C, strain BEM2 (second series), stronger effect = lower value 0.489 | locus YFR010W, strain ubp6, stronger effect = lower value 0.84 | locus YGL173C, strain kem1, stronger effect = lower value 0.499 | locus YGL240W, strain doc1, stronger effect = lower value 0.855 | locus YGL253W, strain hxk2, stronger effect = lower value 0.63 | locus YHR013C, strain ard1, stronger effect = lower value 0.506 | locus YHR027C, strain rpn1, stronger effect = lower value 0.546 | locus YHR030C, strain SLT2, stronger effect = lower value 0.847 | locus YHR142W, strain chs7, stronger effect = lower value 0.495 | locus YJL095W, strain BCK1 (second series), stronger effect = lower value 0.731 | locus YJL095W, strain BCK1, stronger effect = lower value 0.833 | locus YJL129C, strain trk1, stronger effect = lower value 0.717 | locus YJL164C, strain tpk1, stronger effect = lower value 0.564 | locus YJL166W, strain qcr8, stronger effect = lower value 0.538 | locus YJL187C, strain SWE1, stronger effect = lower value 0.725 | locus YKL160W, strain elf1, stronger effect = lower value 0.713 | locus YLL001W, strain dnm1, stronger effect = lower value 0.777 | locus YLL026W, stronger effect = lower value 0.809 | locus YLL041C, strain sdh2, stronger effect = lower value 0.91 | locus YLR027C, strain aat2, stronger effect = lower value 0.695 | locus YLR113W, strain HOG1, stronger effect = lower value 0.719 | locus YLR221C, strain rsa3, stronger effect = lower value 0.697 | locus YLR258W, strain gsy2, stronger effect = lower value 0.766 | locus YLR262C, strain YPT6 (second series), stronger effect = lower value 0.369 | locus YLR320W, strain mms22, stronger effect = lower value 0.426 | locus YLR342W, strain FKS1, stronger effect = lower value 0.757 | locus YLR370C, strain arc18, stronger effect = lower value 0.781 | locus YLR384C, strain iki3, stronger effect = lower value 0.905 | locus YML120C, strain ndi1, stronger effect = lower value 0.669 | locus YMR058W, strain fet3, stronger effect = lower value 0.179 | locus YMR205C, strain PFK2, stronger effect = lower value 0.56 | locus YMR231W, strain pep5, stronger effect = lower value 0.545 | locus YNL071W, strain lat1, stronger effect = lower value 0.471 | locus YNL209W, strain ssb2, stronger effect = lower value 0.458 | locus YNL248C, strain rpa49, stronger effect = lower value 0.837 | locus YOR001W, strain rrp6, stronger effect = lower value 0.695 | locus YOR070C, strain gyp1, stronger effect = lower value 0.666 | locus YOR080W, strain dia2, stronger effect = lower value 0.861 | locus YOR083W, strain WHI5, stronger effect = lower value 0.664 | locus YOR106W, strain vam3, stronger effect = lower value 0.319 | locus YOR231W, strain MKK1, stronger effect = lower value 0.847 | locus YOR265W, strain rbl2, stronger effect = lower value 0.816 | locus YOR270C, strain vph1, stronger effect = lower value 0.328 | locus YOR290C, strain snf2, stronger effect = lower value 0.641 | locus YPL051W, strain arl3, stronger effect = lower value 0.441 | locus YPL078C, strain atp4, stronger effect = lower value 0.651 | locus YPL106C, strain sse1, stronger effect = lower value 0.843 | locus YPL240C, strain hsp82, stronger effect = lower value 0.869 | locus YPL256C, strain CLN2, stronger effect = lower value 0.816
inactive: locus YBR171W, strain sec66, stronger effect = lower value 0.903 | locus YCR088W, strain abp1, stronger effect = lower value 0.962 | locus YDL005C, strain med2, stronger effect = lower value 0.965 | locus YDL040C, strain nat1, stronger effect = lower value 0.934 | locus YDR001C, strain nth1, stronger effect = lower value 0.936 | locus YGL167C, strain pmr1, stronger effect = lower value 0.921 | locus YGL227W, strain vid30, stronger effect = lower value 0.962 | locus YHR079C, strain IRE1, stronger effect = lower value 0.855 | locus YJL092W, strain hpr5, stronger effect = lower value 0.922 | locus YJL115W, strain asf1, stronger effect = lower value 0.971 | locus YJL154C, strain vps35, stronger effect = lower value 0.931 | locus YJR066W, strain TOR1, stronger effect = lower value 0.842 | locus YKR026C, strain gcn3, stronger effect = lower value 0.945 | locus YKR091W, strain srl3, stronger effect = lower value 0.937 | locus YLR357W, strain rsc2, stronger effect = lower value 0.9 | locus YMR125W, strain sto1, stronger effect = lower value 0.972 | locus YMR129W, stronger effect = lower value 0.932 | locus YNL183C, strain NPR1, stronger effect = lower value 0.838 | locus YNL322C, strain KRE1 (second series), stronger effect = lower value 0.909 | locus YNR049C, strain mso1, stronger effect = lower value 0.919
